# In the library only some 6% were active in any assay of this set; here they are far more common.
# DRD3 antagonist – qHTS of D3 Dopamine Receptor Antagonist: qHTS | D3R cells, DiscoveRx beta-arrestin luminescence, antagonist mode; hits give low values | max response, negative = inhibition, % | D(3) dopamine receptor (Homo sapiens), P35462 | 360,000 tested, 2.5% active; in the data active = max response below about -50%; inconclusive = no clear call, values can overlap the other calls; also: % is scaled to controls: 0 for no effect and ±100 for the full control effect
# Target sequence (P35462 whole entry, looked up): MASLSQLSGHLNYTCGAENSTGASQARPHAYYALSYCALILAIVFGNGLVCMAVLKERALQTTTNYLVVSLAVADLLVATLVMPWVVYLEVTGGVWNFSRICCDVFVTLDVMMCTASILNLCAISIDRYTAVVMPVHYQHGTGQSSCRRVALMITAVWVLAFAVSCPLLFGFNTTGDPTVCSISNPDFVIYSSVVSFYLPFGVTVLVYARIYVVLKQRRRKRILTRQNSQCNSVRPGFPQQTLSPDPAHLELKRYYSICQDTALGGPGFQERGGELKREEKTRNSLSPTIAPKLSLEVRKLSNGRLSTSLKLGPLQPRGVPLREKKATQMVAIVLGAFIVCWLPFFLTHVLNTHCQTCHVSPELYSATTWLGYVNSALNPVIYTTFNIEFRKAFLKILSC
#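 Cells plated overnight at 1500 cells/well, then exposed to library compounds with dopamine controls for 90 minutes at 37 degrees C. DiscoveRx reagent added for 30–60 minutes at room temperature; luminescence read, quantitative HTS format.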
# D1 antag – Antagonist of Human D 1 Dopamine Receptor: qHTS. HEK293 TREx D1 cells, calcium flux, dopamine EC80; hits give low values. AID 504652, 2011. 360,000 tested, 3.2% active. activity change, negative = inhibition, % at 10 µM; in the data active = activity change below about -30%; also: % is scaled to controls: 0 for no effect and ±100 for the full control effect
#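 Using tetracycline-induced force-coupled D1 Hek293 cells and a calcium dye, signals were followed for 180 s after compound, then for 180 s after EC80 dopamine, to detect inhibitors.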
# D1 ag – Allosteric Agonists of the Human D1 Dopamine Receptor: qHTS. D(1A) dopamine receptor (Homo sapiens), P21728. HEK293 T-REx D1 cells, calcium flux, agonist mode. activation, % at 2 µM. 360,000 tested, 1% active. AID 504660, 2011; in the data active = activation above about 30%; also: 0% is about no effect
#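 Inducible HEK293 T-REx D1 cells, force-coupled to calcium signalling, were plated at 4000 cells/well with tetracycline and held overnight at 30 C. After no-wash calcium dye loading, compound-evoked calcium rise over 180 s flagged agonists.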
# D3 ag – qHTS of D3 Dopamine Receptor Agonist: qHTS. D(3) dopamine receptor (Homo sapiens), P35462. D3R DiscoveRx beta-arrestin cells, luminescence, 90 min. max activation, %. 410,000 tested, 0.58% active; in the data active = max activation above about 30%; also: 0% is about no effect
#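 Agonist mode: compounds and dopamine controls were applied to plated cells for 90 min at 37 degrees C after an overnight attachment at 1500 cells/well. Luminescent read-out followed 30 - 60 minutes at room temperature with DiscoveRx detection reagent.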
# D1 PAM – Potentiators of Human D1 Dopamine Receptor: qHTS | HEK293 TREx D1 cells, calcium flux, dopamine EC20 potentiation | potentiation, % at 10 µM | 360,000 tested, 0.036% active; in the data active = potentiation above about 30%; also: 0% is about no effect
# An asterisk follows results filed as active; u = inconclusive; x = no result given; ! = not active in a repeat.
SMILES,DRD3 antagonist,D1 antag,D1 ag,D3 ag,D1 PAM
Cc1ccc(O)c(C=Nc2cc(C)ccc2O)c1,-6,-35*,4,2,-4
CCOc1ccc(/C=C/c2nc(C#N)c(N3CCC(C)CC3)o2)cc1,x,12,3,-2,0
Cc1cc(C(=O)N2CCC2(C)C(=O)O)c(C)o1 (stereo not drawn),0,x,x,-3,x
Cc1ccccc1NC(=O)Cn1c([N+](=O)[O-])cnc1C,-19,-47*,0,-14,-4
CN1CCN(CCCNC(=O)c2ccc(CSCc3cccc(Cl)c3)o2)CC1,6,8,1,-10,4
CCC1OC(=O)C[C@@H](O)[C@H](C)[C@@H](O[C@@H]2O[C@H](C)C[C@H](N(C)C)[C@H]2O)[C@@H](CC=O)C[C@@H](C)C(=O)/C=C/[C@]2(C)OC2C1C (stereo partly drawn),x,x,x,-9,x
Clc1ccc(OCCCNCc2ccccc2)c2ccccc12,-29,-2,31*,-22,16
COCCSc1nc2c([nH]c3ccccc32)c(=O)n1-c1ccc(OC)c(OC)c1,x,7,-1,1,-6
Cc1cccc(C(=O)NC(=S)NNC(=O)COc2c(C)cccc2C)c1,7,-25,137*,-1,-4
CCn1c(SCC(=O)c2ccc(C)cc2)nnc1-c1ccoc1C,-14,-6,1,8,-2
CC(C)Oc1cc(F)ccc1-c1cc(C(=O)NCC2CCCCC2)[nH]n1,-83*,x,x,-11,x
Cc1cc(C)cc(-n2ccn(CC(=O)Nc3ccccc3F)c(=O)c2=O)c1,x,0,3,7,0
CCOc1cccc(CN(CC)CC2CCCN(CCc3cccc(OC)c3)C2)c1O (stereo not drawn),-19,-17,4,-12,-11
Cc1ccc(-n2ncc3c(NCCCN4CCOCC4)ncnc32)cc1,x,-4,-5,-15,-3
O=C(CN1CCN(S(=O)(=O)c2ccc(Cl)cc2)CC1)Nc1ccc(F)cc1F,0,-17,4,3,0
CCC(C)[C@H](NC(=O)Nc1ccc(S(N)(=O)=O)cc1)C(=O)O (stereo partly drawn),9,18,5,0,-2
N#Cc1nc(Nc2cc(F)cc(F)c2)nc(NC2CCCC2)n1,x,-18,9,x,-3
CCN(Cc1ccccc1)C(=O)C(C)OC(=O)c1cc(S(=O)(=O)Nc2c(C)n(C)n(-c3ccccc3)c2=O)ccc1C (stereo not drawn),-10,-69*,1,-6,-1
CC(=O)Nc1nnc(CSCc2ccc(F)cc2)s1,-51*,-4,4,3,3
CC1(C(=O)NCc2ccccc2Br)CCN1Cc1ccc2ccccc2c1 (stereo not drawn),-15,x,x,0,x
O=[N+]([O-])c1ccc(O)c(N=Cc2sc3ccccc3c2O)c1,-83*,16,27,-26,2
Cc1ccc(Cl)cc1N1CCN(C(=O)CSc2nnc3n2C(C)(C)Cc2ccccc2-3)CC1,u,-18,2,45*,-1
COc1ccccc1-c1noc(CCC(=O)Nc2cc(C(F)(F)F)ccc2Cl)n1,-10,24,8,30*,-2
Cc1ccc2nc(Cl)c(CNCc3ccccc3)cc2c1,-10,-35*,4,-2,5
CCOCCCNC(=S)N1CCCN(c2nc3cc(C)c(C)cc3cc2C#N)CC1,-3,-33*,0,3,-3
SMILES,DRD3 antagonist,D1 antag,D1 ag,D3 ag,D1 PAM
O=P1(O)CC2=C(CC=CC2)C1,-29,x,x,-12,x
O=C(Nc1ccccc1C(F)(F)F)N1CCC(CN2CCc3ccccc3C2)CC1,x,-6,30*,-19,6
CC(C)(C)n1nnnc1C(c1ccccc1)N1CCN(C/C=C/c2ccccc2)CC1 (stereo not drawn),-57*,x,x,-10,x
O=C(NCc1ccccc1Cl)c1ccc2c(c1)N(Cc1ccccc1)C(=O)CS2,x,-5,1,-4,-2
CCCCN1CCc2c1nc1ccc(Br)cc1c2N,-84*,4,4,-39,0
COc1ccccc1CNC(=O)CS(=O)(=O)Cc1nc(-c2ccccc2C)oc1C,x,5,0,4,0
O=C(COC(=O)Cc1c(Cl)cccc1Cl)NCCC1=CCCCC1,18,-3,35*,4,-1
COCCNc1nc2c(c(=O)[nH]c(=O)n2C)n1CCCc1ccccc1,-18,5,1,-3,0
O=C(COc1ccccc1-c1ccccc1)N/N=C/c1cccc2ccccc12,10,-1,3,2,3
Cc1ccc(NC(=O)COC(=O)c2cccc3c2C(=O)c2ccccc2C3=O)c(C)c1,53,10,4,22,-8
O=C(Nc1ccc(S(=O)(=O)N2CCOCC2)cc1)c1ccc(S(=O)(=O)N2CCOCC2)cc1,-2,2,2,-7,0
CCOC(=O)c1ccc(NC(C)=O)c([N+](=O)[O-])c1,1,-1,4,9,11
O=[N+]([O-])c1ccc(Nc2ccc(F)cc2)nc1,-7,-26,10,-9,-5
Cc1ccc(Cn2nnc3c(=O)n(CC(=O)OCc4ccccc4)cnc32)cc1,-7,-33*,4,-4,-7
CCOc1ccc(CNC(=O)Cn2nc(C)n3cccc3c2=O)cc1,x,-3,0,-22,-2
Cc1ccccc1NS(=O)(=O)c1ccc2[nH]cc(C(=O)N3CCCC3)c(=O)c2c1,x,1,2,-17,-4
Cc1ccc(S(=O)(=O)c2nnn3c2nc(NCc2cccs2)c2sccc23)cc1C,x,-59*,2,6,-8
O=C(c1ccc2c(c1)OCO2)C1CCCN(Cc2ccccc2OC(F)F)C1 (stereo not drawn),-63*,-6,4,-16,-6
COc1ccc(-n2ncc3c2ncn2nc(Cc4ccccc4)nc32)cc1,x,-34*,2,10,0
Cc1ccc2cccc(OCCCOc3ccccc3F)c2n1,8,-49*,6,-3,-14

# Compound activity from PubChem.
